In the library only some 11% were active in any assay of this set; here they are far more common.
hNpr1 antagonist = Natriuretic polypeptide receptor (hNpr1) antagonism - Primary qHTS; Atrial natriuretic peptide receptor 1 (Homo sapiens), P16066; HEK293 hNpr1 GloSensor cGMP, ANP-stimulated luminescence; Potency, µM (highest dose often 46.3 µM), for inactives: at the highest dose activity change, negative = inhibition, most hits filed as inhibitors; 76,000 tested, 1.6% active; AID 1347048, 2019; calls by dose curve; also: nearly all actives have a fitted effect of over 60% in size
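HEK293 cells stably expressing human Npr1 and cGMP GloSensor pGS-40F, loaded 2 h with 2% GloSensor reagent, given compound 30 min at room temperature. Luminescence read before and 20 min after 0.1 nM hNppA.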
FLuc inh = Firefly luciferase inhibition profiling of diverse chemical library using quantitative high-throughput screening; Luciferin 4-monooxygenase (Photinus pyralis), P08659; purified P. pyralis luciferase, luminescence, biochemical; Potency, µM (titrated, usually from 115 µM), most hits filed as inhibitors; 76,000 tested, 2.5% active; also: nearly all actives have a fitted effect of over 65% in size
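FLuc 10nM, D-luciferin 10uM, ATP 10uM, Mg acetate 10mM, Tris acetate pH 7.5, Tween/BSA; cpd qHTS; enzyme added last; CCD luminescence.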
NIH3T3 tox = Cytotoxic Profiling in NIH 3T3 Cell Line of Diverse Libraries Using Quantitative High-Throughput Screening | Potency, µM (series often up to 96.7 µM), without a hit: at the top dose activity change, negative = cytotoxicity, actives largely listed as inhibitors | 94,000 tested, 4.3% active | NIH 3T3 viability, CellTiter-Glo ATP luminescence, 48-72 h; also: nearly all actives have a fitted effect of over 55% in size
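Luminescent ATP readout (CellTiter-Glo, 10 min RT) after 48 or 72 hr compound exposure of NIH 3T3 cells seeded at 400 cells/well in 1536-well format; quantitative HTS.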
HEK cytotox = Cytotoxic Profiling in HEK 293 Cell Line of Diverse Libraries Using Quantitative High-Throughput Screening; HEK 293 viability, ATP luminescence (CellTiter-Glo), 48-72 h; Potency, µM (series often up to 115 µM), for the others: at the top dose activity change, negative = cytotoxicity, hits mostly inhibitors; 94,000 tested, 6.6% active; also: nearly all actives have a fitted effect of over 60% in size
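HEK 293 cells at 250 cells/well were exposed to compounds by pintool transfer for 48 or 72 hr at 37 degree Celsius, 5% CO2. Viability was read as ATP-coupled luminescence with CellTiter-Glo after 10 min at room temperature.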
Starred values were filed as active, the others as inactive; [ ] = remark or other dose. Unless noted, calls follow the shape of the dose curve; as a rule, active = well fitted curve in the direction sought with a large enough effect; inconclusive = small, poorly fitted or top-dose-only effect, or another doubt; inactive = no such curve, though single readings can be large; an effect the other way counts as inactive or inconclusive. % is scaled to controls: 0 for no effect and ±100 for the full control effect; potency is read from the fitted curve at half-maximal effect.

How did O=C(NCC(F)F)C1CCCCN1Cc1ccc(-c2cccs2)cc1 (stereo not given) do in these assays?
NIH3T3 tox: -25.1%; HEK cytotox: 25.1µM*

What do the screens show for `Cc1cccc(OCC2(CNC(=O)C3CC3)C[C@@H](O)[C@@H](O)C2)n1` (stereo not given in full)?
hNpr1 antagonist: -1.8%[70.6 µM]; FLuc inh: inactive; NIH3T3 tox: -3.7%[174 µM]; HEK cytotox: -14.1%[172 µM]

Results for O=C(NCc1cccnc1)c1ccc(N2CC3CC(C2)[C@H]2CCCC(=O)N2C3)nc1 (stereo not given in full) ?
hNpr1 antagonist: -2.8%; FLuc inh: inactive; NIH3T3 tox: 5.01µM*; HEK cytotox: 10.0%

Results for Cc1noc(-c2ccc(OC(F)(F)F)cc2)c1C(=O)NCCc1ccc(F)cc1 ?
hNpr1 antagonist: -2.9%; FLuc inh: inactive; NIH3T3 tox: -25.9%; HEK cytotox: inconclusive

What do the screens show for `O=C(Nc1nc2ccccc2s1)C1CC(=O)N(c2n[nH]c3cccc(F)c23)C1` (stereo not given)?
hNpr1 antagonist: -15.4%; FLuc inh: inactive; NIH3T3 tox: 25.1µM*; HEK cytotox: 12.6µM*

What do the screens show for `Clc1ccc(CNC[C@H]2Cn3c(-c4cccc(Cl)c4)cnc3CO2)cc1`?
hNpr1 antagonist: inconclusive; FLuc inh: inactive; NIH3T3 tox: 44.7µM*; HEK cytotox: 63.1µM*

How did COC(=O)c1cn([C@H]2CO[C@H]3[C@@H]2OC[C@@H]3NC(=O)c2ccc(N(C)C)cc2)nn1 do in these assays?
hNpr1 antagonist: 1.0%[70.6 µM]; FLuc inh: inactive; NIH3T3 tox: -26.0%[138 µM]; HEK cytotox: -8.1%[172 µM]

What do the screens show for `NC(=O)C1CCN(C(=O)CC(c2ccccc2)c2cccc(Cl)c2)CC1` (stereo not given)?
hNpr1 antagonist: -12.2%; FLuc inh: inactive; NIH3T3 tox: inactive; HEK cytotox: 2.9%

How did Cc1cc(Cl)c2oc(C(=O)N(Cc3c(C)nn(C)c3C)C3CC3)c(C)c2c1 do in these assays?
hNpr1 antagonist: 7.94µM*; FLuc inh: 28.2µM*; NIH3T3 tox: inconclusive; HEK cytotox: inconclusive

How did O=C(NCC(F)(F)F)c1nc2sccn2c1-c1ccc(F)cc1 do in these assays?
NIH3T3 tox: -9.8%; HEK cytotox: 2.8%

What do the screens show for `O=C(O)CCC(=O)N1CCCC2(Cc3ccccc3N(C(=O)C3CCCC3)C2)C1` (stereo not given)?
NIH3T3 tox: inconclusive; HEK cytotox: -28.1%

How did Cc1cc(OC2CN(Cc3ccc(C#N)cc3)C2)ccc1F do in these assays?
hNpr1 antagonist: inconclusive; FLuc inh: inactive; NIH3T3 tox: inconclusive; HEK cytotox: inconclusive

How did CC(C)c1nc2c(c(-c3ccc(O)cc3)n1)CCN(C(=O)C1CC1)CC2 do in these assays?
NIH3T3 tox: -4.7%; HEK cytotox: inactive

How did O=C1CC2(CCN(C(=O)C3CCN(C(=O)c4ccc(F)cc4)CC3)CC2)Oc2ccccc2N1 do in these assays?
NIH3T3 tox: -24.8%; HEK cytotox: inconclusive

What do the screens show for `Cc1ccncc1-c1c(C)nn2c1N(Cc1cccc(OC(F)(F)F)c1)CCC2`?
hNpr1 antagonist: inconclusive; FLuc inh: inactive; NIH3T3 tox: inconclusive; HEK cytotox: 31.6µM*

How did COc1ccc(CNC(=O)C2CCN(c3nccc(Nc4ccccc4Cl)n3)CC2)cc1 do in these assays?
NIH3T3 tox: 35.5µM*; HEK cytotox: 25.1µM*

Results for COc1ccc(-c2cn3c(n2)CO[C@@H](CNC(C)=O)C3)cc1 ?
hNpr1 antagonist: 0.8%[70.6 µM]; FLuc inh: 44.7µM*; NIH3T3 tox: inactive; HEK cytotox: inactive

Results for COc1ccccc1CNC(=O)C1CCCN(c2nccc(Nc3ccccc3OC)n2)C1 (stereo not given) ?
NIH3T3 tox: 35.5µM*; HEK cytotox: inconclusive
